For assay [1], the target named is Albumin (Bos taurus) (UniProt P02769). As to the kind of experiment: compounds binding labelled BSA control protein – biochemical, small-molecule microarray, Alexa647 label, 635/667 nm fluorescence, artefact control for SMM control protein annotation, profiling panel (AID 1118).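 Note: score merges 667 nm emission intensity and signal-to-noise per printed compound spot.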 The settings on record: BSA-A647 binding, fluorescence 635 nm, higher = more signal.
Assay [2] in a line: probe aXIP binding to arrayed compounds – biochemical, NeuroSMM set, 635/667 nm fluorescence, primary screen (AID 1119).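 Note: probe is the protein aXip251-270 applied at 1 µg/mL to compound-printed slides; binding of probe to printed compounds measured as 667 nm fluorescence plus signal to noise.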 The note with it: small-molecule microarray, higher = more signal, called active from +8 up or from −8 down.
A short description of assay [3]: probe aNOTCH3 binding on compound microarray – biochemical, small-molecule microarray, 635/667 nm fluorescence, primary screen (AID 1120).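 Note: probe is a biotin-tagged antibody raised against NOTCH3 rather than NOTCH3 protein; score merges spot fluorescence near 667 nm with spot signal to noise.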 The settings on record: higher = more signal.
Assay [4] can be described thus: probe aNOTCH2 binding on compound microarray – biochemical, small-molecule microarray, 635/667 nm fluorescence, primary screen (AID 1121).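 Note: score merges feature fluorescence read at 667 nm with its signal to noise.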 The note with it: higher = more signal.
Assay [5] has as its target Carbonic anhydrase 2 (Homo sapiens) (UniProt P00918). Put plainly: compounds binding carbonic anhydrase 2 – biochemical, small-molecule microarray, Alexa647-labelled CAII, profiling panel (AID 1122). The settings on record: CAII-A647 binding fluorescence, higher = more signal.
Assay [6] can be described thus: COS7 lysate on small-molecule microarray, probe aHis, 635 nm (AID 1123).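 Note: z-score combines 667nm fluorescence intensity with signal-to-noise per printed compound spot.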 The settings on record: COS7 cell lysate, fluorescence, higher = more signal.
Assay [7] is described as follows: probe aLAP1 signal on lysate-treated microarray – cell lysate, small-molecule microarray, COS7 lysate, primary screen (AID 1124).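 Note: lysate comes from COS7 cells expressing LAP1 and is applied at 0.3 µg/mL; score merges spot fluorescence near 667 nm with signal-to-noise over triplicate slides.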 The settings on record: probe aLAP1, fluorescence, higher = more signal.
The test system of assay [8] is Sam68 (KHDRBS1). As to the kind of experiment: compounds binding KHDRBS1 protein – biochemical, small-molecule microarray, 635 nm fluorescence, primary screen (AID 1125).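 Note: score merges 667 nm channel intensity with signal to noise over triplicate slides.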 The note with it: higher = more signal.
Assay [9] has as its system Chordin-like protein 2 (CHRDL2). Put plainly: compounds binding chordin-like 2 – biochemical, small-molecule microarray, 635 nm fluorescence, primary screen (AID 1126).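 Note: printed compound slides probed with Chrdl2 protein at 4 µg/mL for 1 h at 4 C; score merges 667 nm emission intensity with signal to noise over three replicate slides.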 The note with it: fluorescence 635 nm, higher = more signal.
The target in assay [10] is Concanavalin-A (Canavalia ensiformis) (UniProt P02866). Put plainly: compounds binding concanavalin A lectin – biochemical, small-molecule microarray, Alexa647 label, 635 nm, artefact control for SMM control protein annotation, primary screen (AID 1127).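 Note: z combines 667 nm emission intensity with signal-to-noise across three replicate slides.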 The settings on record: ConA-A647 binding fluorescence, higher = more signal.
Chain of Concanavalin-A (Canavalia ensiformis) (P02866 whole entry, looked up): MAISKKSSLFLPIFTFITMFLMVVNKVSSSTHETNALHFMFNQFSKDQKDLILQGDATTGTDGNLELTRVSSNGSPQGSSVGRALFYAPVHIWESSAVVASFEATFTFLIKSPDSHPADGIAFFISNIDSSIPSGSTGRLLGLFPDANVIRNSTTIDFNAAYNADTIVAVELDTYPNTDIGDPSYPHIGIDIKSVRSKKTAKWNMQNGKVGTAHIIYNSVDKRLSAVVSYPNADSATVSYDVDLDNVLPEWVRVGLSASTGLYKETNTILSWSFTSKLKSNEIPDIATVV
Assay [11] in a line: compounds binding Alexa647 anti-His antibody – biochemical, small-molecule microarray, 635 nm fluorescence, artefact control for SMM control protein annotation, primary screen (AID 1128).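 Note: score merges feature fluorescence with signal-to-noise for each printed compound spot.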 The settings on record: higher = more signal.
The test system of assay [12] is Human papillomavirus type 1a E7 protein (residues 1-88). Put plainly: HPV1a E7 small-molecule binders, primary screen, biochemical, small-molecule microarray, residues 1-88, 635 nm (AID 1129). The note with it: small-molecule microarray binding, fluorescence 635 nm; higher = more signal.
Assay [13] addresses Focal adhesion kinase 1 (Homo sapiens) (UniProt Q05397). Put plainly: PTK2 protein binding on printed compound slides – biochemical, small-molecule microarray, 635/667 nm fluorescence, BSA, DTT, primary screen (AID 1130).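 Note: composite of spot emission at 667 nm and signal to noise over triplicate slides.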 The note with it: 635 nm fluorescence, higher = more signal.
For assay [14], the system named is Fibrinogen (Alexa647-labelled). Put plainly: Alexa647-fibrinogen binding to printed small molecules – biochemical, small-molecule microarray, 635/667 nm fluorescence, artefact control for SMM control-protein annotation, profiling panel (AID 1131).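 Note: z-score merges 667 nm fluorescence with per-spot signal-to-noise over triplicate slides.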 The settings on record: fibrinogen-A647 binding fluorescence, higher = more signal.
The target in assay [15] is Follistatin (Homo sapiens) (UniProt P19883). As to the kind of experiment: FST protein binding to printed compounds – biochemical, small-molecule microarray, 635/667 nm fluorescence, primary screen (AID 1132). The settings on record: 635 nm fluorescence, higher = more signal.
Chain of Follistatin (Homo sapiens) (P19883 whole entry, looked up): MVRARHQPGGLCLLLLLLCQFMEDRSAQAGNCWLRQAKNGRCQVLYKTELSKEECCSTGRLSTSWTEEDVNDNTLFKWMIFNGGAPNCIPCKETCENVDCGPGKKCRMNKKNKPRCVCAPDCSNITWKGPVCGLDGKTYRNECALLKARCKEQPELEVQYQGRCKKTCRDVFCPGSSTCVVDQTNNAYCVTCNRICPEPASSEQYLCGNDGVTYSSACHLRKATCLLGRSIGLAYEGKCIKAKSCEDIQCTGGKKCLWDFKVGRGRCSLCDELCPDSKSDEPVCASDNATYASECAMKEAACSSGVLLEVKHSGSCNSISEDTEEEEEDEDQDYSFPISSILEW
Assay [16] concerns the target Fibroblast growth factor 2 (Homo sapiens) (UniProt P09038). As to the kind of experiment: basic fibroblast growth factor binding to printed compounds – biochemical, small-molecule microarray, 635/667 nm fluorescence, primary screen (AID 1133). The settings on record: FGF2, fluorescence 635/667, higher = more signal.
The nature of assay [17]: JC-1 mitochondrial potential readout, lung cancer cells – cell-based, A549, JC-1 fluorescence, basal, 24 h, 100 nL, profiling panel (AID 1138).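 Note: A549 lung adenocarcinoma cells under basal conditions with no added stimulus; test concentration not given here.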 The settings on record: higher = more signal.
Assay [18] relates to Lefty1. Put plainly: Lefty1 protein binding to printed compounds – biochemical, small-molecule microarray, 635/667 nm fluorescence, primary screen (AID 1139). The settings on record: fluorescence 635/667, higher = more signal.
Assay [19] deals with wheat germ agglutinin (Triticum aestivum), Alexa647-labelled. As to the kind of experiment: Alexa647-WGA lectin binding to printed small molecules – biochemical, small-molecule microarray, 635/667 nm fluorescence, artefact control for SMM control-protein annotation, profiling panel (AID 1140).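 Note: score merges 667 nm feature emission with signal to noise over triplicate slides.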 The note with it: WGA-A647 binding, 635 nm fluorescence, higher = more signal.
Assay [20] deals with Luciferin 4-monooxygenase (Photinus pyralis) (UniProt P08659). As to the kind of experiment: inhibition of purified Photinus pyralis luciferase – biochemical, luminescence, purified enzyme, 2006 set, primary screen (AID 1141).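 Note: cell-free assay with purified firefly luciferase at 100 ng per well in PBS; test concentration not given here.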 The settings on record: purified firefly luciferase, SteadyGlo luminescence, 30 min; higher = more signal, called active from +8 up or from −8 down.
Chain of Luciferin 4-monooxygenase (Photinus pyralis) (P08659 whole entry, looked up): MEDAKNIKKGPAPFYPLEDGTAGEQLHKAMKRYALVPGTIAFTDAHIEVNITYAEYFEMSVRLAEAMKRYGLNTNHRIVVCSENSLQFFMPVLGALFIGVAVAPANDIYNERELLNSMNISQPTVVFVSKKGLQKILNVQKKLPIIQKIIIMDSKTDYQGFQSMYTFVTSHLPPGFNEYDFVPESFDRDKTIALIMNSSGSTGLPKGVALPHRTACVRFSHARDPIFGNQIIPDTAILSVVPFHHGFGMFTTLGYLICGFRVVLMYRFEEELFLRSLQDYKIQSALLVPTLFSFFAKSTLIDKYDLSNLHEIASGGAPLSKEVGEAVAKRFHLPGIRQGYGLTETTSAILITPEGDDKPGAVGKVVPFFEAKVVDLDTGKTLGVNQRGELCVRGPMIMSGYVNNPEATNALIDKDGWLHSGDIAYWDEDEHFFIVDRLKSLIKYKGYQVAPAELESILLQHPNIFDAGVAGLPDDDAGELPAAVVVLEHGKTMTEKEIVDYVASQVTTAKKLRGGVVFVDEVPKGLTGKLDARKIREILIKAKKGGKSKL

Structures are written as SMILES. Active and inactive are the calls of the source.

Chain of Albumin (Bos taurus) (P02769 whole entry, looked up): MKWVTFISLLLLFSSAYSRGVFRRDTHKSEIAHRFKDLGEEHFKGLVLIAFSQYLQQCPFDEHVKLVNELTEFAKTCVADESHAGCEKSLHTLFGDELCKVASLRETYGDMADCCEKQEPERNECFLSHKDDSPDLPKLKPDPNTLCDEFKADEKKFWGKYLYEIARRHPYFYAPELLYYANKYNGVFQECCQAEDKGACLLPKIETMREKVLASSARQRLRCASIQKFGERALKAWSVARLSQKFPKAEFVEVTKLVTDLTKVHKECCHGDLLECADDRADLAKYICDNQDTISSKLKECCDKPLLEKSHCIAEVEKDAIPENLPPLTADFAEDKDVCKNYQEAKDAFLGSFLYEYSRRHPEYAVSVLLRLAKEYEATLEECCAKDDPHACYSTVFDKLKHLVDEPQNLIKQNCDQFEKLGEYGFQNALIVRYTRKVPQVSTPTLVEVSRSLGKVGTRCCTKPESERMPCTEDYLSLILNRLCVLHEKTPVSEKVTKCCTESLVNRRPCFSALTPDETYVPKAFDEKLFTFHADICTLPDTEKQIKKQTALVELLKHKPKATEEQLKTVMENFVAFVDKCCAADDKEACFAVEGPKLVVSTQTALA
Chain of Fibroblast growth factor 2 (Homo sapiens) (P09038 whole entry, looked up): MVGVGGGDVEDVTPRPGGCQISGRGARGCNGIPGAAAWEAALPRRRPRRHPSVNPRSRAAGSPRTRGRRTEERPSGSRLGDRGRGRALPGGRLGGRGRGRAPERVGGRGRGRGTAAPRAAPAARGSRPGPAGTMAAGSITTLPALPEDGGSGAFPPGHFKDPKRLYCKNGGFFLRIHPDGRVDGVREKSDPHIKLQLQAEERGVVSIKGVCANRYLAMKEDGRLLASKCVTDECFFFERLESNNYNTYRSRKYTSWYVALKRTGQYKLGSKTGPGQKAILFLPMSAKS
Chain of Focal adhesion kinase 1 (Homo sapiens) (Q05397 whole entry, looked up): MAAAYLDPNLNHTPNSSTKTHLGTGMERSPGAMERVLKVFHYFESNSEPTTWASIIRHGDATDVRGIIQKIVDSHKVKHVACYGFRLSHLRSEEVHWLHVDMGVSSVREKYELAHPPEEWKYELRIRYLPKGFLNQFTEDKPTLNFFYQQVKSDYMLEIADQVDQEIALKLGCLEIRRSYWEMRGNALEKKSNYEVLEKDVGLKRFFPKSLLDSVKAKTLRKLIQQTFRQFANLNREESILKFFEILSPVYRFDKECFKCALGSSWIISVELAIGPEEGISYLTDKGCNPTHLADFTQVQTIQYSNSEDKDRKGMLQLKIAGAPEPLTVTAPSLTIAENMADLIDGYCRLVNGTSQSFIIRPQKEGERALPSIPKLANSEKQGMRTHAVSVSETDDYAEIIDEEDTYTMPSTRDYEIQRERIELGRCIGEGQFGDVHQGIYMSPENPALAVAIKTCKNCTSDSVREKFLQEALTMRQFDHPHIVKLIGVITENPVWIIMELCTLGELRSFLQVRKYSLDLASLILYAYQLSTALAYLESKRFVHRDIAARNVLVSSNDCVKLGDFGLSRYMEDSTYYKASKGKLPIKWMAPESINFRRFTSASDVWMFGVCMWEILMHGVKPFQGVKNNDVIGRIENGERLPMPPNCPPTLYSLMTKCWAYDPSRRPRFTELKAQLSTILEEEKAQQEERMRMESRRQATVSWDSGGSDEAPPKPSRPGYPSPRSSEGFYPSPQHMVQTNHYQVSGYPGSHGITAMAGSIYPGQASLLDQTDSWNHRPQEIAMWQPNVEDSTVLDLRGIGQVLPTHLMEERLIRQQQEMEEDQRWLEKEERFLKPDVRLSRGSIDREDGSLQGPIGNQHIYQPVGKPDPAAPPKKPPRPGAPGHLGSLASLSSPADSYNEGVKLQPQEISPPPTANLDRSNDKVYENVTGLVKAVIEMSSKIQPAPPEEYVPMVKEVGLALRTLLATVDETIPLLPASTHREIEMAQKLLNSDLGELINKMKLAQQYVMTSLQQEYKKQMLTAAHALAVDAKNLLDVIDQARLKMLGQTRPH

`CC(C)C[C@@H]1NC(=O)[C@@H]2C[C@H](C(=O)O)[C@H](c3cccc(OCCO)c3)N2C1=O`: the composite z-score in [1] is -0.494; in assay [3], -0.204; in [4] it was -0.164; in assay [5], 0.673; in assay [6], 1.78; in [7] it was 0.283. Also, the composite z-score in assay [8] is -0.0754; in assay [9], 0.707; in assay [10], 0.684; in assay [11] it was 2.29; in assay [12], -0.312; in assay [13], -0.176. Also, the composite z-score in assay [14] was -0.0031; in [15] it was 0.495; in assay [16] it was 0.89; in [18], -0.375; in assay [19] it was 0.275. The composite Z-score in assay [2] is -0.303 (inactive). Moreover, the z-score in [17] was -0.0906; in [20], -0.291 (inactive).
`CN(C)CCCCCCNC(=O)[C@H]1C[C@H]2C(=O)N[C@@H](CCCCN)C(=O)N2[C@H]1c1cccc(OCCO)c1`: the composite z-score in assay [1] worked out at 0.733; in assay [3] it was 1.95; in assay [4], 0.986; in [5], 0.773; in assay [6], 4.1; in assay [7], 0.952. Further, the composite z-score in assay [8] stood at 1.33; in assay [9] it was 1.46; in assay [10], 1.25; in assay [11], 3.31; in assay [12] it was 1.35; in assay [13], 3.91. Moreover, the composite z-score in assay [14] was found to be 0.977; in assay [15], 1.54; in assay [16], 0.844; in assay [18], 1.41; in [19] it was 1.64. Besides, in assay [2], the composite Z-score is 5.67 (inactive). Besides, the z-score is 0.332 in assay [17] and -0.485 (inactive) in assay [20].
For `C=C[C@@H](COC(=O)OC(C)(C)C)N(Cc1ccc(OC)cc1)S(=O)(=O)c1ccc(Br)cc1`, the composite z-score in assay [1] was -0.0125; in [3] it was 0.185; in assay [4] it was -0.154; in assay [5] it was -0.0303; in [6], 0.456; in [7], -0.024. The composite z-score in [8] was determined as 0.828; in [9], 0.708; in assay [10] it was 0.802; in assay [11], 1.03; in assay [12], 1.11; in assay [13] it was 0.43. Further, the composite z-score in [14] was 0.731; in assay [15], 0.844; in assay [16] it was 0.683; in assay [18], 0.9; in [19], 0.285. For the same compound, the composite Z-score in assay [2] is 0.342 (inactive). Moreover, the z-score in assay [17] is 3.28; in [20] it was -0.694 (inactive).
For `COC(=O)[C@H](Cc1ccccc1)N1CC2=C[C@@H](C3CC3)n3c(=O)n(C)c(=O)n3[C@H]2[C@@H]1[C@@H](O)Cc1ccccc1`, the composite z-score is 0.503 in [1]; 0.0562 in assay [3]; -0.115 in assay [4]; 0.298 in assay [5]; 0.653 in assay [6]; 0.0511 in assay [7]. Besides, the composite z-score in [8] was 1.18; in assay [9], 0.162; in assay [10], 0.658; in assay [11] it was 0.0823; in [12], 0.881; in assay [13], 0.148. In addition, the composite z-score in assay [14] amounted to 0.588; in assay [15], 0.898; in assay [16], 0.212; in assay [18], 0.972; in [19], 0.0263. For the same compound, the composite Z-score in assay [2] was 0.133 (inactive). For the same compound, the z-score in assay [17] is 1.58; in assay [20], -0.126 (inactive).
In the case of `C=CC[C@@]12N=C(c3ccc(OCCCO)cc3)O[C@@H]1c1ccccc1N(C)C2=O`, the composite z-score in [1] was -0.16; in [3], 0.0637; in assay [4], -0.0374; in assay [5], 0.655; in [6], 2.67; in [7], 0.319. Also, the composite z-score in [8] was determined as 1.22; in assay [9], 0.718; in assay [10], 0.838; in assay [11], 2.16; in assay [12] it was 1.23; in assay [13], 0.338. The composite z-score came to 0.363 in assay [14]; 1.52 in assay [15]; 1.62 in assay [16]; 0.283 in assay [18]; 0.65 in assay [19]. Also, in [2], the composite Z-score is -0.419 (inactive). In addition, the z-score in assay [17] is 1.26; in assay [20], -4.19 (inactive).

Values taken from PubChem BioAssay.
